# Laboratory results: article PMC7862700, “An all-to-all approach to the identification of sequence-specific readers for epigenetic DNA modifications on cytosine”
# How the values were obtained:
# Assay in all cases: DAPPL (digital affinity profiling via proximity ligation, sequencing); 10 mM Tris-HCl pH 7.5, 50 mM NaCl, 1 mM DTT, 4% glycerol, room temperature, 30 min; GST-TFs on glutathione beads, 16-mer random dsDNA library, 0.1% formaldehyde crosslink after washing; high values mean tight binding
# FEV = target: T1, FEV (Homo sapiens, UniProt Q99581 1-238); settings: protein: recombinant; tags: N-terminal GST; dsDNA, one strand shown
# T1 sequence: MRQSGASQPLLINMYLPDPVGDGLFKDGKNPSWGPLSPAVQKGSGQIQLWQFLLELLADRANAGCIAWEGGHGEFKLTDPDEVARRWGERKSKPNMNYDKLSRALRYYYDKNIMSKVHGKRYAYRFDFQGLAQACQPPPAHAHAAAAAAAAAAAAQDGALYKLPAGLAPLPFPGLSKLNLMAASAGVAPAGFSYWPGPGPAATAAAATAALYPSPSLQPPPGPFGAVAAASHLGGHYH
# How it was run: (§1)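 Human transcription factors fused to GST were expressed in yeast, captured on glutathione beads, given DNA barcodes and pooled with a GST-only negative control. Pools were incubated with 200 nmole of a 16-mer random double-stranded DNA library in Tris/NaCl/DTT/glycerol buffer at room temperature for 30 min. They were then washed, crosslinked with 0.1% formaldehyde, proximity-ligated (BsaI/T4 ligase, 1 h, 37 °C), PCR-amplified and sequenced on an Illumina NextSeq500. Binding signal is each 6-mer's read frequency for a factor divided by its frequency for the GST control.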
# ETV5 = ETV5 (Homo sapiens, UniProt P41161 1-510); settings: protein: recombinant; tags: N-terminal GST; dsDNA, one strand shown
# ETV5, sequence (P41161 whole entry): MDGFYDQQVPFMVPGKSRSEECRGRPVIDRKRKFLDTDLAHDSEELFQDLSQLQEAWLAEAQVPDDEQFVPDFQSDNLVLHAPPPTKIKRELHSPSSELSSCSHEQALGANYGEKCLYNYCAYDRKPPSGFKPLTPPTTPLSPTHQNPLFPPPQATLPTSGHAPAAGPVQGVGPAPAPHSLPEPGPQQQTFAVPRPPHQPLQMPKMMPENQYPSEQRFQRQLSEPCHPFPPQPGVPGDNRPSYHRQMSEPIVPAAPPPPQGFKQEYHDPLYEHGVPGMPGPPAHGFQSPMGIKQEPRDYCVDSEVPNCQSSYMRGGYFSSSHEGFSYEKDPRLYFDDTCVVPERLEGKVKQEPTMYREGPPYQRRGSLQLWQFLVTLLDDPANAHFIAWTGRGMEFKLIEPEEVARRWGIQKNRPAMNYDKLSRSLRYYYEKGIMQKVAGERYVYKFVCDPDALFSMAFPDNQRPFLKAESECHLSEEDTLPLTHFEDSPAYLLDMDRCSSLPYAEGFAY
# How it was run: as §1
# HSF1 = HSF1 (Homo sapiens, UniProt Q00613 1-529); settings: protein: recombinant; tags: N-terminal GST; chain copies: 3; dsDNA, one strand shown
# HSF1, sequence (Q00613 whole entry): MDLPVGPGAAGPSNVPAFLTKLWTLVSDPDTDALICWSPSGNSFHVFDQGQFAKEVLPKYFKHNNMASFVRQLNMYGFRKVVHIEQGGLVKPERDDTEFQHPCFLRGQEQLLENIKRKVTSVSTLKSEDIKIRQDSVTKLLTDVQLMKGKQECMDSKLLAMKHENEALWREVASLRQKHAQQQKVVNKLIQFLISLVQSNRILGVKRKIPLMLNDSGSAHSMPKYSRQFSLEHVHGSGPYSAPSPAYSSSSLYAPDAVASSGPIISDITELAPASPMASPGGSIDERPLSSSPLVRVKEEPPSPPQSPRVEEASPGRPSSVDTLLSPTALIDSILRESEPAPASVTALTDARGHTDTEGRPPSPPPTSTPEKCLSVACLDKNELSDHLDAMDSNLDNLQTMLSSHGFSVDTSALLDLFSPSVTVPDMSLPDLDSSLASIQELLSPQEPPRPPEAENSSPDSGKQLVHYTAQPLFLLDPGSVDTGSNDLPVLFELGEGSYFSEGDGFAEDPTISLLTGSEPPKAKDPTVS
# How it was run: as §1
# SPIC = target: T2, SPIC (Homo sapiens, UniProt Q8N5J4 1-248); settings: protein: recombinant; tags: N-terminal GST; dsDNA, one strand shown
# T2 sequence: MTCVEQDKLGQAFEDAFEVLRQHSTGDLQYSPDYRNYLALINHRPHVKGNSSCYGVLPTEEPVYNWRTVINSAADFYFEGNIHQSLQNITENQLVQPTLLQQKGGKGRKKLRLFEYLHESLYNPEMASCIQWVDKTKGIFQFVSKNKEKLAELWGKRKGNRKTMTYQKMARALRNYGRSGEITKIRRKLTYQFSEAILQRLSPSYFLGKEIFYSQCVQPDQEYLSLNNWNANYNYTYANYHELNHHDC
# How it was run: as §1
# ELF4 = ELF4 (Homo sapiens, UniProt Q99607 1-663); settings: protein: recombinant; tags: N-terminal GST; dsDNA, one strand shown
# ELF4, sequence (Q99607 whole entry): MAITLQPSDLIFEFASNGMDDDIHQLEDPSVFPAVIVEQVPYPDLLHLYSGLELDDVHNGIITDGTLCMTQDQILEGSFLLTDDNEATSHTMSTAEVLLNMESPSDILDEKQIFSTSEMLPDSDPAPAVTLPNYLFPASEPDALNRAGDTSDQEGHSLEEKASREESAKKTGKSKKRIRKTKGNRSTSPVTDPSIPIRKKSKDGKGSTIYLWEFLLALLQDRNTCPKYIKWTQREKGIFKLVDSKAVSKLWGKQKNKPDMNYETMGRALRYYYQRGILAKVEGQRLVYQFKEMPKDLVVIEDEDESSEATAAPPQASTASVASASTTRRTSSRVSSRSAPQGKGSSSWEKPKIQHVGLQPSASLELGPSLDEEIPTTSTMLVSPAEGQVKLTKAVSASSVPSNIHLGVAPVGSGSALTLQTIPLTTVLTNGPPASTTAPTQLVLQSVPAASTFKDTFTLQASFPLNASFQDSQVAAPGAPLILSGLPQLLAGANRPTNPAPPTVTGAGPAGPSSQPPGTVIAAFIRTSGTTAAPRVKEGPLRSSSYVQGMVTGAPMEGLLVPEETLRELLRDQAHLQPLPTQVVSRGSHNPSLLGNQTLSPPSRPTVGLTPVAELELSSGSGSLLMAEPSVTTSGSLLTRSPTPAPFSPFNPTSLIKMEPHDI
# How it was run: as §1
# ELK4 = target: T3, ELK4 (Homo sapiens, UniProt P28324-2 1-405); settings: protein: recombinant; tags: N-terminal GST; dsDNA, one strand shown
# T3 sequence: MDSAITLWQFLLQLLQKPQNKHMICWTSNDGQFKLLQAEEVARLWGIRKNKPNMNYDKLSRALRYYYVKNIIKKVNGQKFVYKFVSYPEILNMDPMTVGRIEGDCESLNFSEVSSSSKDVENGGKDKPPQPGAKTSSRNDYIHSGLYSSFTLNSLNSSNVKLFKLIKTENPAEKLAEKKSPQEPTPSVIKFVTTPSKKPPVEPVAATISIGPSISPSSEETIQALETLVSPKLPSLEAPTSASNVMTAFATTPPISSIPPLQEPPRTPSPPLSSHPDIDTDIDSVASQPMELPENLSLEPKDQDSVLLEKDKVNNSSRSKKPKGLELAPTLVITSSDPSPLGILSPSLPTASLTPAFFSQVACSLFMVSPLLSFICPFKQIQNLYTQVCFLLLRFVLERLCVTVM
# How it was run: as §1
# ETV2 = target: T4, ETV2 (Homo sapiens, UniProt O00321 1-342); settings: protein: recombinant; tags: N-terminal GST; dsDNA, one strand shown
# T4 sequence: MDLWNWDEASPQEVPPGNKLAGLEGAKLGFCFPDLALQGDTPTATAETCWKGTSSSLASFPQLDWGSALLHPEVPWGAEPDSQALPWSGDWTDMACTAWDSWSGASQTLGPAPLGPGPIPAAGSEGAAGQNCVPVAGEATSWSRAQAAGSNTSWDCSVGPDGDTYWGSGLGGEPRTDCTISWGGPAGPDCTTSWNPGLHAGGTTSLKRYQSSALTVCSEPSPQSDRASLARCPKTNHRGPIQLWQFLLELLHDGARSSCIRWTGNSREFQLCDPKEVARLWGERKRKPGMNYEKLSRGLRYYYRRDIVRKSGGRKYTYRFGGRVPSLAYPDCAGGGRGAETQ
# How it was run: as §1
# ELF3 = target: T5, ELF3 (Homo sapiens, UniProt P78545 1-371); settings: protein: recombinant; tags: N-terminal GST; dsDNA, one strand shown
# T5 sequence: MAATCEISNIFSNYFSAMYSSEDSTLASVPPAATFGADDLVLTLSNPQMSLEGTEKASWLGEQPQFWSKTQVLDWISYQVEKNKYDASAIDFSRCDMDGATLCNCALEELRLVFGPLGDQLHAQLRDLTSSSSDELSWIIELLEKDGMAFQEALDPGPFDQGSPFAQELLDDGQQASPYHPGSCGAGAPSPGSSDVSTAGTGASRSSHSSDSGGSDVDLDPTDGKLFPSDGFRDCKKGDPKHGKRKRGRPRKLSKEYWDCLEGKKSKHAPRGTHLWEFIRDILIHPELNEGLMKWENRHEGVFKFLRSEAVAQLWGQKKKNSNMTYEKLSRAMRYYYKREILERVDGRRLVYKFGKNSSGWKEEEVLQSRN
# How it was run: as §1
# CRX = CRX (Homo sapiens, UniProt O43186 1-299); settings: protein: recombinant; tags: N-terminal GST; dsDNA, one strand shown
# CRX, sequence (O43186 whole entry): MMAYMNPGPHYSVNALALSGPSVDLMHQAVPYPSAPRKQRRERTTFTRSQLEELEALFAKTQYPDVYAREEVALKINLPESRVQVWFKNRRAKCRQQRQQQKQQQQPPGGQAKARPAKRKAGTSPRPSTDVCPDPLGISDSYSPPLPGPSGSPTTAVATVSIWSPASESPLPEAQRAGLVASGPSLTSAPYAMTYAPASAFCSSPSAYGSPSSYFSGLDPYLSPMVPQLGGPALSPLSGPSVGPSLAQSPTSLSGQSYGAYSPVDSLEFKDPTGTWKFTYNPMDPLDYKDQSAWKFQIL
# How it was run: as §1
# ETV1 = ETV1 (Homo sapiens, UniProt P50549 1-477); settings: protein: recombinant; tags: N-terminal GST; dsDNA, one strand shown
# ETV1, sequence (P50549 whole entry): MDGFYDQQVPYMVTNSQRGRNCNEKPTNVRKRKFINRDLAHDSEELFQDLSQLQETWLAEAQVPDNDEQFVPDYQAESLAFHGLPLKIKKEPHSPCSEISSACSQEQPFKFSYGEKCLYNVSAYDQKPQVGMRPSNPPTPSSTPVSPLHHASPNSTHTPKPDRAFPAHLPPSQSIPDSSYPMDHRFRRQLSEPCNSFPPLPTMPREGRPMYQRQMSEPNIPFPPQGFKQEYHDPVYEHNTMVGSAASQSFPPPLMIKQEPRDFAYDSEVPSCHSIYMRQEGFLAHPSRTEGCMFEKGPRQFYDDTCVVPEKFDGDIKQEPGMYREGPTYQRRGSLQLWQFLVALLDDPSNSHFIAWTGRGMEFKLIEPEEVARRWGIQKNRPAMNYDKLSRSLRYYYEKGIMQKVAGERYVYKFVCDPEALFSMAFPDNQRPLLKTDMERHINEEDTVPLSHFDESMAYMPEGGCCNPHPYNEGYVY
# How it was run: as §1
# ERF = target: T6, ERF (Homo sapiens, UniProt P50548 1-548); settings: protein: recombinant; tags: N-terminal GST; dsDNA, one strand shown
# T6 sequence: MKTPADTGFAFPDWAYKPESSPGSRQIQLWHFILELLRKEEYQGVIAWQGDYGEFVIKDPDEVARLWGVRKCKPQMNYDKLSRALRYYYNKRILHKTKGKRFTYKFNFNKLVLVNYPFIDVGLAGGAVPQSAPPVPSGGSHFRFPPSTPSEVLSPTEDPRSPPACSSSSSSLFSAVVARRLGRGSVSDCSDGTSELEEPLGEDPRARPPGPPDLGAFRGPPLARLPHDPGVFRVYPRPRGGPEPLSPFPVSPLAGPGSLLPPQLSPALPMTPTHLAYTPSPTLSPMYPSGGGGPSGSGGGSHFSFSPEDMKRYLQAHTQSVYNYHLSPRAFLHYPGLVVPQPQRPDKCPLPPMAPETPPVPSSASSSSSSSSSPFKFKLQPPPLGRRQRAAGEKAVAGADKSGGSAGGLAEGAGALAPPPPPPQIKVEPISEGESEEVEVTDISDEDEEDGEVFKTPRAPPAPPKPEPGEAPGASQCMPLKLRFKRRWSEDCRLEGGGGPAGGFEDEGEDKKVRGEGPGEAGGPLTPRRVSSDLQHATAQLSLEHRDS
# How it was run: as §1
# ETV3L = target: T7, ETV3L (Homo sapiens, UniProt Q6ZN32 1-361); settings: protein: recombinant; tags: N-terminal GST; dsDNA, one strand shown
# T7 sequence: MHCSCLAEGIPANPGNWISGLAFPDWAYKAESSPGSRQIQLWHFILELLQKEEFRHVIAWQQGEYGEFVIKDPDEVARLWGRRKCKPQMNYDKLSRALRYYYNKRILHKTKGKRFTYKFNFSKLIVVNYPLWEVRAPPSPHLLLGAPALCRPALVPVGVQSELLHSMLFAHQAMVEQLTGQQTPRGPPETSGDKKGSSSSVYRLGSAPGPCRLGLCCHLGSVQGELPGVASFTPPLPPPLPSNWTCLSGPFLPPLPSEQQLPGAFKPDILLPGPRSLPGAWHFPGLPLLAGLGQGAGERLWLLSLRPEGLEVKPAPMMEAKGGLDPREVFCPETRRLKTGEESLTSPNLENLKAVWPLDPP
# How it was run: as §1
# ETS2 = target: T8, ETS2 (Homo sapiens, UniProt P15036 1-469); settings: protein: recombinant; tags: N-terminal GST; dsDNA, one strand shown
# T8 sequence: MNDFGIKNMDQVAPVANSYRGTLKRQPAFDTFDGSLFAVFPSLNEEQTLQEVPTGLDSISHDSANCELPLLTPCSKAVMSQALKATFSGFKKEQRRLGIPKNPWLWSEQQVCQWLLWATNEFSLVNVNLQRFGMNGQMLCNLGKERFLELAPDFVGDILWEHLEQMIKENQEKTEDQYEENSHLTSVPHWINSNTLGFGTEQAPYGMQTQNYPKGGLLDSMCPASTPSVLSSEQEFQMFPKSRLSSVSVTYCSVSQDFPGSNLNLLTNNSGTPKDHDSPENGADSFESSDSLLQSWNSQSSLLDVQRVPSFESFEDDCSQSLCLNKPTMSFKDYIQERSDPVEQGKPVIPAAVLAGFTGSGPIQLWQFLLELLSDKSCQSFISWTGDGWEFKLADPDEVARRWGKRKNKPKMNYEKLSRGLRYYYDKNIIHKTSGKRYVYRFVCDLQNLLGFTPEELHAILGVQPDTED
# How it was run: as §1
# SPDEF = target: T9, SPDEF (Homo sapiens, UniProt O95238 1-335); settings: protein: recombinant; tags: N-terminal GST; dsDNA, one strand shown
# T9 sequence: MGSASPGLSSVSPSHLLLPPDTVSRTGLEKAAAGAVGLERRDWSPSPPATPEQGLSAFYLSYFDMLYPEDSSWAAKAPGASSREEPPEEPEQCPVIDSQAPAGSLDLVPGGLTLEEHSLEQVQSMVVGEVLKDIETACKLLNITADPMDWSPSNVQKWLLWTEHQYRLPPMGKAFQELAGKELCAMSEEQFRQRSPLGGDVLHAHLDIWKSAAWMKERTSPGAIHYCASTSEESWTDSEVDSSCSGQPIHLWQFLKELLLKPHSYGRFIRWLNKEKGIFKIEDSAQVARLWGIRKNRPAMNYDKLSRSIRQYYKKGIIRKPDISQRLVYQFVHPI
# How it was run: as §1
# ETV7 = target: T10, ETV7 (Homo sapiens, UniProt Q9Y603 1-341); settings: protein: recombinant; tags: N-terminal GST; dsDNA, one strand shown
# T10 sequence: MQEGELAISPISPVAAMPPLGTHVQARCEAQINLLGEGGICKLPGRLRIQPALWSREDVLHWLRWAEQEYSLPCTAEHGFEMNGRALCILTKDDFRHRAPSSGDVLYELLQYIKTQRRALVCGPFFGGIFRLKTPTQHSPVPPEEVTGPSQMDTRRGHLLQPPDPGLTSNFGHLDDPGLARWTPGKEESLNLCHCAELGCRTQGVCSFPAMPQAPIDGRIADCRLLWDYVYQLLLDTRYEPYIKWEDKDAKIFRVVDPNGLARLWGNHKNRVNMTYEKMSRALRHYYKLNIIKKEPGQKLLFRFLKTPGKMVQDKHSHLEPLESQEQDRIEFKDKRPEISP
# How it was run: as §1
# ELF5 = target: T11, ELF5 (Homo sapiens, UniProt Q9UKW6-2 1-255); settings: protein: recombinant; tags: N-terminal GST; dsDNA, one strand shown
# T11 sequence: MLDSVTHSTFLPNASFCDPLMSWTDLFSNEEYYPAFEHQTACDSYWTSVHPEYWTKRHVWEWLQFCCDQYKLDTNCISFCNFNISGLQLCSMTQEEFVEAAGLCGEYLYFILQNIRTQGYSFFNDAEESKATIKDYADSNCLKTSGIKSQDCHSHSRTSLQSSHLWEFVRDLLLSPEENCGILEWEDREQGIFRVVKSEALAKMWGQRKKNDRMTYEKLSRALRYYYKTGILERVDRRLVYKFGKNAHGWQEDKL
# How it was run: as §1
# ETV3 = target: T12, ETV3 (Homo sapiens, UniProt P41162-2 1-143); settings: protein: recombinant; tags: N-terminal GST; dsDNA, one strand shown
# T12 sequence: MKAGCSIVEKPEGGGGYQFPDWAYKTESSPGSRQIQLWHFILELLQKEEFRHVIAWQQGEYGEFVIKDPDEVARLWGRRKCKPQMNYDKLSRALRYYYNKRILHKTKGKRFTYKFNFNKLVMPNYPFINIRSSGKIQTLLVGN
# How it was run: as §1
# ETV6 = ETV6 (Homo sapiens, UniProt P41212 1-452); settings: protein: recombinant; tags: N-terminal GST; dsDNA, one strand shown
# ETV6, sequence (P41212 whole entry): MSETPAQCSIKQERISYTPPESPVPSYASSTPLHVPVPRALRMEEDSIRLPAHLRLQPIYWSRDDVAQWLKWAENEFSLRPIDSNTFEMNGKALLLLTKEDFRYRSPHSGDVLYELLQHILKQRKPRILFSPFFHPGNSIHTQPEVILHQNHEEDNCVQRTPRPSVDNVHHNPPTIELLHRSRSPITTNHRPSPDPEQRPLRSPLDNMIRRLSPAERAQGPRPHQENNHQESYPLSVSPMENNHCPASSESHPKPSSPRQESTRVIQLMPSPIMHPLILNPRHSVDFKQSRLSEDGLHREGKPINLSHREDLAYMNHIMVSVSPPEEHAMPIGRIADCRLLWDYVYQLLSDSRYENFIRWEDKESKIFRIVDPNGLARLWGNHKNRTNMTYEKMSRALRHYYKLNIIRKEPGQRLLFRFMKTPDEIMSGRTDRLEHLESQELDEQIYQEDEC
# How it was run: as §1
sequence,measurement,setting,value
TGATGC,binding signal,FEV,"1.44 fold enrichment (6-mer frequency, TF over GST control)"
same,binding signal,ETV5,"1.49 fold enrichment (6-mer frequency, TF over GST control)"
same,binding signal,HSF1,"1.27 fold enrichment (6-mer frequency, TF over GST control)"
same,binding signal,SPIC,"1.72 fold enrichment (6-mer frequency, TF over GST control)"
same,binding signal,ELF4,"1.66 fold enrichment (6-mer frequency, TF over GST control)"
same,binding signal,ELK4,"1.6 fold enrichment (6-mer frequency, TF over GST control)"
same,binding signal,ETV2,"1.49 fold enrichment (6-mer frequency, TF over GST control)"
same,binding signal,ELF3,"1.71 fold enrichment (6-mer frequency, TF over GST control)"
same,binding signal,CRX,"1.34 fold enrichment (6-mer frequency, TF over GST control)"
same,binding signal,ETV1,"1.55 fold enrichment (6-mer frequency, TF over GST control)"
same,binding signal,ERF,"1.48 fold enrichment (6-mer frequency, TF over GST control)"
same,binding signal,ETV3L,"1.61 fold enrichment (6-mer frequency, TF over GST control)"
same,binding signal,ETS2,"1.58 fold enrichment (6-mer frequency, TF over GST control)"
same,binding signal,SPDEF,"1.45 fold enrichment (6-mer frequency, TF over GST control)"
same,binding signal,ETV7,"1.54 fold enrichment (6-mer frequency, TF over GST control)"
same,binding signal,ELF5,"1.52 fold enrichment (6-mer frequency, TF over GST control)"
same,binding signal,ETV3,"1.67 fold enrichment (6-mer frequency, TF over GST control)"
same,binding signal,ETV6,"1.52 fold enrichment (6-mer frequency, TF over GST control)"
